# Source: PubChem BioAssay
# RGS7-Gao: modulates binding of RGS7 to human Galphao | P09471 | Multiplexed bead flow cytometry; actives lie on both sides | binding response (% of control), % at 10 µM | 0.35% of 220,000 active | AID 1439; in the data active = binding response below about 49% or above about 150%; inconclusive = no clear call, values can overlap the other calls; inactive = in between;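 also: fluorescent Galphao held in activated GDP-AlF4 state binding bead-coupled RGS7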
# Target sequence (P09471 whole entry, looked up): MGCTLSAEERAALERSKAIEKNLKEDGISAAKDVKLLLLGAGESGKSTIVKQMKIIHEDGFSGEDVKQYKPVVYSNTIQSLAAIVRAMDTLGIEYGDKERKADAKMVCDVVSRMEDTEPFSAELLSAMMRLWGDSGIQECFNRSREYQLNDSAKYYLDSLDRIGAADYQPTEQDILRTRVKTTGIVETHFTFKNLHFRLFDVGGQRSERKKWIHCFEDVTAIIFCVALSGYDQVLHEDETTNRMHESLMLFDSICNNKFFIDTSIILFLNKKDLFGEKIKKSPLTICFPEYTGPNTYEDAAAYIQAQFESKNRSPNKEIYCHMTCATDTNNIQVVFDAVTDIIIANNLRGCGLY
# Avidin fluor: compound fluoresces at 488/530 nm on avidin beads; compound fluorescence 488/530 nm, flow cytometry; hits give high values; fluorescence (KMESF) at 10 µM; 0.38% of 220,000 active; AID 1775; in the data active = fluorescence above about 47
# RGS4-Gao reg: modulates binding of RGS4 to human Galphao | P09471 | Multiplexed bead flow cytometry; actives lie on both sides | binding response (% of control), % at 10 µM | 0.33% of 220,000 active; in the data active = binding response below about 49% or above about 150%; inactive = in between;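 also: fluorescent Galphao activated with aluminum fluoride binding bead-coupled RGS4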
# RGS8-Gao: human RGS8-Galphao interaction regulation; multiplexed bead flow cytometry, RGS8-Galphao binding; actives lie on both sides; response (percent of control binding), % at 10 µM; 0.34% of 220,000 active; AID 1423; in the data active = response below about 60% or above about 140%; inactive = in between;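 also: Galphao activated as the GDP aluminium fluoride complex binding bead-coupled RGS8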
# GSH fluor: GSH bead compound fluorescence profile; GSH beads flow cytometry, compound fluorescence 488/530 nm; hits give high values; fluorescence (KMESF) at 10 µM; 0.25% of 190,000 active; AID 1776; in the data active = fluorescence above about 89;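 also: glutathione beads carrying GST-tagged Bcl family fusion proteins plus one bare bead set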
# RGS16-Gao HTS: modulates binding between human RGS16 and Galphao | bead-based flow cytometry RGS16-Galphao binding, fluorescence; actives lie on both sides | binding response (% of control), % at 10 µM | 0.38% of 220,000 active | AID 1441;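 also: Galphao activated by GDP with aluminum fluoride before binding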
# RGS4-Gao HTS: modulates binding between human RGS4 and Galphao; 99% of 1,600 active; multiplexed bead flow cytometry, RGS–Galpha-o binding; shares compounds with RGS16-Gao HTS; AID 1504; RGS4–Galpha-o binding response, % at 10 µM;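 also: fluorescently labeled Galpha-o bound to GDP with aluminium fluoride binding biotinylated RGS beads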
# Target sequence (P09471 whole entry, looked up): as above
# Target sequence (P49798 whole entry, looked up): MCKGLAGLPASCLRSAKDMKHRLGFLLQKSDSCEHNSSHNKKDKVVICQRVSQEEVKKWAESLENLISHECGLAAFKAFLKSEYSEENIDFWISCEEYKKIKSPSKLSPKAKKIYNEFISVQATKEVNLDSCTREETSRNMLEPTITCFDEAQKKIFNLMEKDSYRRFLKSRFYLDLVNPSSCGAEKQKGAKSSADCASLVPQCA
# Biotin-avidin: counter-screen: compounds disrupting biotin binding to avidin beads. shares compounds with RGS16-Gao HTS. streptavidin beads, fluorescein-biotin binding, flow cytometry. inhibition, % at 10 µM. 1,700 tested, under 10 active. AID 1783;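 active = inhibition above 50%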;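 also: median green fluorescence of gated singlet beads compared with DMSO control wells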
# RGS8-Gao confirm: RGS8-Galphao interaction regulation, single point confirmation. shares compounds with RGS16-Gao HTS. bead-based flow cytometry RGS8-Galphao binding, fluorescence; actives lie on both sides. binding response (% of control), % at 10 µM. 3% of 1,700 active. AID 1836; in the data active = binding response below about 72% or above about 130%; inactive = in between;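 also: Galphao activated as GDP AlF4 complex before binding bead RGS8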
# RGS7-Gao confirm: RGS7-Galphao interaction regulation, single point confirmation. AID 1837. bead-based flow cytometry RGS7-Galphao binding; actives lie on both sides. 7.8% of 1,700 active. shares compounds with RGS16-Gao HTS. response (percent of control binding), % at 10 µM; in the data active = response below about 75% or above about 130%; inactive = in between;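 also: fluorescent Galphao activated with GDP and aluminum fluoride binding bead-coupled RGS7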
# RGS16-Gao single: RGS16-Galphao interaction regulation, single point confirmation; shares compounds with RGS16-Gao HTS; bead-based flow cytometry, RGS16-Galphao binding; actives lie on both sides; AID 1838; response (% of control binding), % at 10 µM; 4% of 1,700 active; in the data active = response below about 74% or above about 130%; inactive = in between;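 also: Galphao activated as the GDP aluminium fluoride complex binding bead-coupled RGS16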
# RGS4-Gao single: confirmation of regulators of human RGS4-Galphao interaction | binding response (% of control), % at 10 µM | RGS4-Galphao binding, multiplexed bead flow cytometry; actives lie on both sides | shares compounds with RGS16-Gao HTS | 4% of 1,700 active; in the data active = binding response below about 74% or above about 130%; inactive = in between
# RGS19-Gao conf: confirmation of regulators of human RGS19-Galphao interaction | AID 1841 | bead-based flow cytometry RGS19-Galphao binding; actives lie on both sides | shares compounds with RGS16-Gao HTS | response (percent of control binding), % at 10 µM | 5% of 1,700 active; in the data active = response below about 50% or above about 160%; inactive = in between
# Numbers stand for hits; i = inactive; ? = inconclusive; nt = not tested or not shown; + = active, no number; [ ] = remark or other dose. Sampled rows, rich in hits. Any-hit rate of the full collection: about 1.2%. Unless noted, no rule for the calls is given here.
SMILES,RGS7-Gao,Avidin fluor,RGS4-Gao reg,RGS8-Gao,GSH fluor,RGS16-Gao HTS,Biotin-avidin,RGS8-Gao confirm,RGS7-Gao confirm,RGS16-Gao single,RGS4-Gao single,RGS19-Gao conf,others
Cc1c(Cl)cccc1NC(=O)CC(C(=O)O)C1CCCO1 (stereo not drawn),i,i,i,148[activator],i,i,i,i,i,i,i,i,RGS4-Gao HTS=136
Cc1ccc(NC(=S)N2CCOCC2)c(C)c1,i,i,i,i,i,i,nt,nt,nt,nt,nt,nt,
CCOC(=O)c1c(C)n(CC)c2ccc(OC(=O)c3ccc([N+](=O)[O-])cc3)cc12,nt,i,i,i,i,i,i,i,i,i,i,i,
COc1ccccc1OCCOCCOc1ccc(C)cc1Br,i,i,i,i,i,21.7,i,i,i,i,i,i,RGS4-Gao HTS=88.6
CS(=O)(=O)N(CC(=O)Nc1cccnc1)c1ccc2c(c1)OCO2,nt,nt,nt,nt,i,nt,i,i,i,i,i,i,
COc1ccccc1-c1nn2c(-c3ccco3)nnc2s1,i,i,i,i,i,i,nt,nt,nt,nt,nt,nt,
CCN(CC)C(=O)NC1CCCCCCC1,?,i,i,i,i,i,nt,nt,nt,nt,nt,nt,
COCCCN1C(=O)/C(=C/c2ccc(CNS(=O)(=O)c3ccccc3)o2)C(C(=O)OC)=C1C,?,i,i,i,i,i,nt,nt,nt,nt,nt,nt,
Cc1ccc(C(CCN(Cc2ccccc2)C(=O)c2ccco2)c2ccco2)cc1 (stereo not drawn),i,i,i,i,i,i,nt,nt,nt,nt,nt,nt,
Cc1ccc(C2=Nc3ccccc3SC(c3cccc([N+](=O)[O-])c3)C2)cc1 (stereo not drawn),?,i,i,i,nt,i,nt,nt,nt,nt,nt,nt,
COc1cccc(CNC(=O)C2CCN(S(=O)(=O)c3ccc4c(c3)CCC(=O)N4)CC2)c1,i,i,i,141.1[activator],i,i,i,i,i,i,i,i,RGS4-Gao HTS=109.7
C=C1SC(=Nc2ccccc2Cl)N(C(=O)c2sc3ccccc3c2Cl)C1(C)C,?,i,-16,9.4,nt,-13,i,i,i,i,i,i,
COc1cc(OC)cc(-c2nc(-c3ccccc3OC)no2)c1,10,i,0.9,14,i,3.8,i,i,i,i,i,i,
NS(=O)(=O)c1cccc(NC(=O)COC(=O)CN2C(=O)C3CC=CCC3C2=O)c1 (stereo not drawn),i,i,i,i,i,i,nt,nt,nt,nt,nt,nt,
O=S(=O)(Cc1ccc(Cl)cc1)N1CCN(Cc2ccc3c(c2)OCO3)CC1,?,i,i,i,nt,i,nt,nt,nt,nt,nt,nt,
CC(=O)N1CC=C2C(C#N)=C(N)C(C#N)(C#N)C(CCc3ccccc3)C2C1 (stereo not drawn),nt,nt,nt,nt,i,nt,i,i,i,i,i,i,
O=C(C[n+]1cccc(O)c1)Nc1ccc(Br)cc1,?,i,i,i,i,i,nt,nt,nt,nt,nt,nt,
CCCCN(CC)Cc1ccc(CNC(=O)Nc2ccc(Cl)cc2)o1,i,i,i,i,i,i,nt,nt,nt,nt,nt,nt,
O=c1oc2c(O)c(O)cc3c(=O)oc4c(O)c(O)cc1c4c23,31,i,i,54,i,i,nt,nt,nt,nt,nt,nt,RGS4-Gao HTS=51
Cc1nn(-c2ccc(Cl)cc2)c(NC(=O)C(C)C)c(-c2ccccc2)c1=O,?,i,i,i,nt,i,nt,nt,nt,nt,nt,nt,
N#C/C(=C\c1sc(N2CCOCC2)nc1-c1ccccc1)C(=O)Nc1cccc2ccccc12,417[activator],312,i,i,i,i,nt,nt,nt,nt,nt,nt,RGS4-Gao HTS=141
CCC(=O)N1CCc2cc(Br)cc(S(=O)(=O)NCc3ccco3)c21,i,i,i,i,i,i,nt,nt,nt,nt,nt,nt,
O=C1CCC(N2C(=O)c3ccccc3C2=O)C(=O)N1 (stereo not drawn),23,i,37,46,i,i,i,i,i,i,i,i,
Cc1cc(C)c2c(=O)n(CC(=O)Nc3ccc(Cl)cc3)sc2n1,?,i,i,i,nt,12,i,68,i,15,i,17,RGS4-Gao HTS=101
C=CCSc1nnc(NC(=O)c2cccc(S(=O)(=O)N(C)c3ccccc3)c2)s1,i,i,i,i,i,i,nt,nt,nt,nt,nt,nt,
SMILES,RGS7-Gao,Avidin fluor,RGS4-Gao reg,RGS8-Gao,GSH fluor,RGS16-Gao HTS,Biotin-avidin,RGS8-Gao confirm,RGS7-Gao confirm,RGS16-Gao single,RGS4-Gao single,RGS19-Gao conf,others
O=C1CNC(=O)/C(=C/c2ccco2)N1,i,i,i,i,i,i,nt,nt,nt,nt,nt,nt,
CC1=NCCN1CCNC(=O)Nc1cc(C)cc(C)c1,?,i,46.9,i,nt,i,i,i,i,i,i,i,
O=C(Nc1ccccc1C(=O)NC(Cc1ccc(O)cc1)C(=O)O)c1ccccc1 (stereo not drawn),i,i,i,i,i,i,nt,nt,nt,nt,nt,nt,
CCOC(=O)C1CCN(C(=O)CSc2ccc(Cl)cc2)CC1,i,i,49,49,i,8.3,i,i,i,i,i,i,
COc1cc(SSc2cc(OC)cc([N+](=O)[O-])c2N)c(N)c([N+](=O)[O-])c1,?,i,i,i,nt,i,nt,nt,nt,nt,nt,nt,
CC1=C(C(N)=O)C(c2cccs2)n2nc(-c3cccc(Cl)c3)nc2N1 (stereo not drawn),i,i,i,i,i,i,nt,nt,nt,nt,nt,nt,
CN(CCO)c1ncnc2c1sc1nc(N3CCOCC3)c3c(c12)CCC3,?,i,i,i,nt,i,nt,nt,nt,nt,nt,nt,
O=C(COC(=O)c1ccc2[nH]c3c(c2c1)CCCC3)Nc1ccc(Cl)cc1Cl,i,i,i,i,i,182[activator],i,i,i,i,i,i,RGS4-Gao HTS=107
O=S(=O)(NCCNS(=O)(=O)c1ccc(F)cc1)c1ccc(F)cc1,i,i,i,i,i,i,nt,nt,nt,nt,nt,nt,
Cc1cc(C(=O)CSc2nc3ccccc3c(=O)n2C)c(C)n1Cc1ccc2c(c1)OCO2,i,152,+[activator],nt,i,+[activator],i,i,i,i,i,i,
CCN1/C(=C/C(C)=C/c2sc3ccccc3[n+]2CC)Sc2ccccc21,i,i,i,53,i,i,i,i,i,i,i,i,RGS4-Gao HTS=57
Cc1ccc(C)c(NC(=O)/C(C#N)=C/c2ccc(Sc3nncn3C)c([N+](=O)[O-])c2)c1,i,i,i,i,i,i,nt,nt,nt,nt,nt,nt,
CCCCCCn1c(SCC(=O)c2c(N)n(C)c(=O)n(C)c2=O)nc2ccccc21,i,i,i,i,i,i,nt,nt,nt,nt,nt,nt,
